# Data as given in PubChem BioAssay AID485298 (National Center for Advancing Translational Sciences (NCATS), 2010).
# Where “and” joins values, the source holds several entries; their conditions need not be identical. Equal entries are not always repeated. About 740 (0.23%) of roughly 320,000 compounds were called active. Not shown: some 2% with an inconclusive outcome. Calls come from the whole dose curve; as a rule, active = well fitted activation curve with a large enough effect; inconclusive = small, poorly fitted or top-dose-only effect; inactive = no such curve, though single readings can be large or run the other way. The full list was thinned out, with actives kept by preference. A structure can be active in one record and inactive in another.
# Assay: qHTS Assay for Small Molecule Inhibitors of Mitochondrial Division or Activators of Mitochondrial Fusion; note: nearly all actives have a fitted effect of over 45% in size;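 for growth rescue (activation): temperature-sensitive fusion mutants such as fzo1-1 at 37 °C on non-fermentable ethanol glycerol medium; % of control where 0% means no effect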
# Conditions: S. cerevisiae fusion-defective mutant growth rescue, CellTiterGlo 48 h; series mostly up to 46.1 µM; growth rescue (activation): at the top concentration
# In short: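 Read-out: ATP-based luminescence (CellTiterGlo, 10 min ambient) reporting growth of fusion-defective ts yeast after 48 hours at 37C on glycerol/ethanol YPEG medium in the presence of compound.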
# Potency is the fitted concentration of half-maximal effect.
SMILES,growth rescue (activation),Potency
Cn1cccc1C1(C(F)(F)F)NCCNC1=O (stereo unspecified),-7.26% (inactive),–
O=C(COC(=O)c1ccccc1)c1ccc2c(c1)OCCO2,6.73% (inactive),–
CC(=O)OCCOCn1cnn2c(=O)c(Br)c(C)nc12,-1.24% (inactive),–
CC1(C)C/C(=C(/C#N)C(N)=O)CCO1,-4.67% (inactive),–
COc1ccccc1NC(=O)c1cc(S(=O)(=O)NCCc2ccccc2)ccc1F,-4.24% (inactive),–
Cc1ccc(N2CCN(C3=NC(=O)/C(=C\c4cccs4)S3)CC2)cc1,–,22.4 µM (active)
Cc1cc(C)c(/C=C2\C(=O)Nc3ccccc32)[nH]1,–,inactive and 16.4 µM (active)
CC1(C)CC2CC(C)(CN2c2ncnc3ccc(Br)cc23)C1 (stereo unspecified),–,15.8 µM (active)
Cc1ccc(N2CCN(/N=C/c3cccs3)CC2)cc1,-2.37% (inactive),–
CCCN1CCN(C(=O)Cn2ncc3ccccc32)CC1,-6.24% (inactive),–
CCc1ccc(N(C(=O)c2csnn2)C(C(=O)NC2CCCCC2)c2cccnc2)cc1 (stereo unspecified),12% (inactive),–
COc1cc(OC)cc(C(=O)N[C@H](C(=O)Nc2nc3ccccc3[nH]2)C(C)C)c1,-2.45% (inactive),–
OCC[C@H]1C[C@H](O)[C@@H](O)[C@]2(CCc3ccccc3O2)O1,-1% (inactive),–
O=C1CSC(=O)N1CCOCCN1C(=O)CSC1=O,-3.76% (inactive),–
NC(=O)C1CCN(Cc2nc3c(Br)cc(Br)cc3c(=O)[nH]2)CC1,1.78% (inactive),–
COc1ccc(Cl)cc1NS(=O)(=O)c1cccc(C(=O)NC2CCC(O)CC2)c1 (stereo unspecified),-6.5% (inactive),–

SMILES,growth rescue (activation),Potency
CC(=O)Nc1ccc(S(=O)(=O)NCCc2ccccc2)cc1,-2.71% (inactive),–
CN(C)/C=C1/Nc2ccccc2C1=O,-0.406% (inactive),–
O=C(COC(=O)c1ccccc1Cl)NC1CCCCCCC1,13.9% (inactive),–
Cn1c2cc(B(O)O)sc2c2cnn(Cc3ccccc3F)c(=O)c21,-0.837% (inactive),–
COc1ccc(C2CC(=O)Nc3c2c(=O)nc2c(C)cccn32)cc1OC (stereo unspecified),-1.37% (inactive),–
COc1ccc(-n2c(SCC(=O)Nc3ccc(Cl)c(C)c3)nc3n[nH]c(C)c3c2=N)cc1,1.03% (inactive),–
CC(C)(C)CC(=O)Nc1nnc(SCC(=O)NCc2cccs2)s1,-2.23% (inactive),–
O=S(=O)(Nc1ccc2nc(N3CCOCC3)sc2c1)c1ccccc1,9.86% (inactive),–
CN(c1ccccc1)S(=O)(=O)c1cc(C(=O)OCC(=O)N2CCN(C(=O)c3ccco3)CC2)ccc1Cl,5.81% (inactive),–
O=C(NCC(c1ccco1)S(=O)(=O)c1cccs1)c1ccc(F)cc1 (stereo unspecified),-1.33% (inactive),–
NC1CCN(O)C1=O (stereo unspecified),-8.2% (inactive),–
CSCCC(NS(=O)(=O)c1ccc(C)cc1)C(=O)N1CCCC1 (stereo unspecified),–,35.5 µM (active)
COc1ccc([C@H]2CC(=O)C=C(c3ccc(CO)cc3)C2)cc1,10.6% (inactive),–
O=C(N/N=C/c1c(Cl)[nH]c2ccccc12)c1sc2ccccc2c1Cl,–,15.8 µM (active)
CCOC(=O)C1=C(c2ccccc2)NC(=O)NC1c1cc(OC)c(OC)cc1OC (stereo unspecified),5.15% (inactive),–
